BCLXL inh: Bcl-xL (human) inhibition; Q07817; GST-Bcl-xL / FITC-Bim BH3 peptide fluorescence polarization; inhibition, % at 10.9 µM; 320,000 tested, 0.7% active; AID 2129;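 active = inhibition above the mean of all tested compounds plus 3 SD, cutoff set per campaign, cut at about 30% in these data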;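 also: 0% = DMSO wells and 100% = unlabeled Bim-BH3 peptide competitor; inhibitors lower millipolarization by displacing the labeled peptide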
GLD-1 RNA inh: GLD-1-TGE RNA interaction inhibition (C. elegans) | Q17339 | purified GLD-1 + fluorescein TGE RNA, fluorescence polarization | inhibition, % at 5.96 µM | 320,000 tested, 0.44% active;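 active = percent inhibition above a per-plate cutoff, the plate mean of test compounds plus 3 SD, cut at about 30% in these data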;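 also: 0% = DMSO wells with GLD-1 and probe and 100% = wells lacking GLD-1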
MEX-5 binding: C. elegans MEX-5 TCR-2 RNA binding activity | Q9XUB2 | MEX-5/FITC-TCR2 RNA binding, fluorescence polarization; hits give low values | activity score (negative = inhibition of binding), % at 10 µM | 300,000 tested, 0.38% active | AID 1832;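 active = inhibition past about -25% in most replicates, and total fluorescence under double the plate's negative control median, limit read from the data; inconclusive = replicates evenly split on the limit, or fluorescence at least double controls; inactive = too little inhibition in most replicates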;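 also: 0% = DMSO and -100% = 5 µM competing unlabeled TCR2 RNA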
Target sequence (Q9XUB2 whole entry, looked up): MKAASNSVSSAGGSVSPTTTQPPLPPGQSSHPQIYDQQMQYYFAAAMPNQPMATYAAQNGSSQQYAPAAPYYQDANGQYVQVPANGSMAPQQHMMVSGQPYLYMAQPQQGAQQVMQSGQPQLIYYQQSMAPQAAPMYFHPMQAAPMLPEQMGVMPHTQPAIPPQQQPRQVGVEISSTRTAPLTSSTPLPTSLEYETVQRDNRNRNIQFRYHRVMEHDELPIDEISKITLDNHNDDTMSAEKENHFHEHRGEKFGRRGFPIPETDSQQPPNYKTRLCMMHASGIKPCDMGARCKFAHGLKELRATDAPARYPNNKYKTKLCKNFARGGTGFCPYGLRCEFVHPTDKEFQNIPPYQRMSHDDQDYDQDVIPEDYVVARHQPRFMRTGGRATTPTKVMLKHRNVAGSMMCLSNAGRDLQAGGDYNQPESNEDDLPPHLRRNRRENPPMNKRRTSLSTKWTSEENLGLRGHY
EBV gp42 inh: inhibitors of Epstein-Barr virus glycoprotein 42; inhibition, % (tested at 21.74 µM); AID 1085; Fluorescence polarization binding assay, mP read-out; 220,000 tested, 0.42% active; in the data active = inhibition above about 50%
E coli Lon inh: inhibits E. coli Lon protease | purified E. coli Lon protease, fluorescence polarization | inhibition, % at 7.94 µM | 360,000 tested, 0.42% active; in the data active = inhibition above about 13%, passing the limit was not always enough;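 also: 0% = enzyme with probe and DMSO and 100% = no enzyme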
E coli Lon conf: confirmation of E. coli Lon protease inhibitors; purified E. coli Lon, fluorescence polarization; 1,400 tested, 31% active; AID 602230; inhibition, % at 7.94 µM; shares compounds with E coli Lon inh; in the data active = inhibition above about 16%;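 also: 0% = enzyme with probe and DMSO and 100% = no enzyme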
Numbers without * were called inactive. A selection: hits, their analogues and other compounds. The true share with any hit is near 1.3%.

S=C(Nc1ccc(N2CCOCC2)cc1)Nc1ccc2nc(-c3ccco3)c(-c3ccco3)nc2c1 was read as BCLXL inh 188*, GLD-1 RNA inh 129*, MEX-5 binding -1, EBV gp42 inh 111*, E coli Lon inh 43* and E coli Lon conf 84*.
For Cc1cc(=O)n(CC(=O)NCCN2CCOCC2)c2c1c(C)nn2-c1ccccc1 the results were BCLXL inh 2, GLD-1 RNA inh 0, MEX-5 binding 2, E coli Lon inh 17* and E coli Lon conf -1.
Screening CC(=O)Nc1cc(-c2ccccc2N(C)C)cn2c(-c3cccc(C(F)(F)F)c3)cnc12 returned E coli Lon inh active and E coli Lon conf 9.
O=C1C2ON(c3ccccc3)C(c3ccccn3)C2C(=O)N1c1ccc(Br)cc1 (stereo unspecified) was read as BCLXL inh 5, GLD-1 RNA inh 5, MEX-5 binding 3, EBV gp42 inh -5, E coli Lon inh 15* and E coli Lon conf 12.
For O=C1C=C(O)c2[nH]c(=O)ccc2C1=O the results were E coli Lon inh 6.
`Cc1cc(C)c(NC(=O)COC(=O)c2cccc3c2C(=O)c2ccccc2C3=O)c(C)c1` gave BCLXL inh 4, GLD-1 RNA inh 11, MEX-5 binding 2, EBV gp42 inh -10 and E coli Lon inh -7.
Fc1ccccc1C(c1nnnn1Cc1ccc2c(c1)OCO2)N1CCN(Cc2ccco2)CC1 (stereo unspecified) was read as BCLXL inh 3, GLD-1 RNA inh 1, MEX-5 binding -2, EBV gp42 inh -13, E coli Lon inh 16* and E coli Lon conf -3.
CC(Nc1cccc2ccccc12)C(=O)N/N=C/c1ccccn1 (stereo unspecified) was read as BCLXL inh 6, GLD-1 RNA inh 6, MEX-5 binding -4, EBV gp42 inh 8, E coli Lon inh 24* and E coli Lon conf 7.
O=C(CCC1CCCN(C(=O)C2=CCCCC2)C1)N1CCN(c2ccccn2)CC1 (stereo unspecified) was read as BCLXL inh 4, GLD-1 RNA inh 0, MEX-5 binding 6, EBV gp42 inh 9 and E coli Lon inh 1.
`CC1C(=O)C(C)C(c2ccco2)NC1c1ccco1` (stereo unspecified) gave BCLXL inh 0, GLD-1 RNA inh -2, MEX-5 binding -2, EBV gp42 inh -19, E coli Lon inh 24* and E coli Lon conf -5.
For CCOC(=O)CCCNC(=O)CSc1nnc(-c2ccccc2)c(-c2ccccc2)n1 the results were BCLXL inh 5, GLD-1 RNA inh -7, MEX-5 binding 2 and E coli Lon inh -2.
CCCCc1nc(NCCNC(=O)c2ccccc2)c(C#N)c2c1CSC(C)(C)C2 was read as BCLXL inh 28, GLD-1 RNA inh 8, MEX-5 binding 3, EBV gp42 inh -10, E coli Lon inh 12* and E coli Lon conf -1.
Screening CCc1ccc[n+](-c2[nH]c(=O)sc2/C=N/N=C(\[O-])c2ccncc2)c1 returned BCLXL inh 2, GLD-1 RNA inh 5, MEX-5 binding -3 and E coli Lon inh 3.
O=[N+]([O-])c1cccc(C(=S)N2CCN(c3ccc(F)cc3)CC2)c1 was read as BCLXL inh 38*, GLD-1 RNA inh 20, MEX-5 binding 0, EBV gp42 inh 15, E coli Lon inh 56* and E coli Lon conf 1.
`CC(=O)Oc1ccc(Cn2c(C)c(C(=O)NC3CC3)sc2=O)cc1` gave E coli Lon inh 4.
Screening Cc1ccc2c(c1)c1c(n2CC(O)CNC2CCCCC2)CCCC1 (stereo unspecified) returned BCLXL inh 8, GLD-1 RNA inh -1, MEX-5 binding -5, EBV gp42 inh 4, E coli Lon inh 28* and E coli Lon conf 6.
Screening O=C(Nc1nccs1)c1ccc2ccccc2n1 returned BCLXL inh 3, GLD-1 RNA inh -5, MEX-5 binding -2 and E coli Lon inh -3.
Screening Cc1ccsc1C1C=C(c2cccc(Br)c2)Nc2ncnn21 (stereo unspecified) returned BCLXL inh 110*, GLD-1 RNA inh 92*, MEX-5 binding -2, EBV gp42 inh 94*, E coli Lon inh 60* and E coli Lon conf 66*.
For C=CCN(CC=C)c1nc2ccccc2nc1C(C#N)C(=O)OC(C)C (stereo unspecified) the results were BCLXL inh 16, GLD-1 RNA inh 17, MEX-5 binding -5, EBV gp42 inh -6, E coli Lon inh 16* and E coli Lon conf -12.
Screening Cc1cc(-c2ccc([N+](=O)[O-])cc2)cc(C)n1 returned E coli Lon inh -4.
For Cc1ccc(NC2=CC(=O)CC(C)(C)C2)c(N)c1 the results were BCLXL inh 7, GLD-1 RNA inh 7, MEX-5 binding 0, EBV gp42 inh 0, E coli Lon inh 79* and E coli Lon conf -13.
For Cc1ccc(N=C2NC(=O)/C(=C\c3ccc(C)s3)S2)cc1 the results were BCLXL inh 0, GLD-1 RNA inh 7, MEX-5 binding inconclusive, EBV gp42 inh -51 and E coli Lon inh -6.
`CC(NC(=O)c1ccco1)c1ccc(-n2ccnc2)cc1` (stereo unspecified) gave BCLXL inh 2, GLD-1 RNA inh -1, MEX-5 binding 0 and E coli Lon inh -3.
`COc1ccc(C2=CC(c3ccc(F)cc3)n3nnnc3N2)cc1` (stereo unspecified) gave BCLXL inh 4, GLD-1 RNA inh 1, MEX-5 binding -4, EBV gp42 inh 8, E coli Lon inh 38* and E coli Lon conf -13.
O=S(=O)(Nc1ccc(O)c(NS(=O)(=O)c2ccccc2)c1)c1ccccc1 was read as BCLXL inh 8, GLD-1 RNA inh 11, MEX-5 binding -20, E coli Lon inh 18* and E coli Lon conf 3.
For COc1ccc(N2C(=O)[C@@H]3[C@H](C2=O)[C@H](C(=O)c2ccc(OC(C)=O)cc2)N2N=CC=C[C@@H]32)cc1 the results were BCLXL inh 7, GLD-1 RNA inh 2, MEX-5 binding 4 and EBV gp42 inh -13.
For Cc1c(NC(=O)C(C)OC(=O)COc2ccc(C#N)cc2)c(=O)n(-c2ccccc2)n1C (stereo unspecified) the results were BCLXL inh -2, GLD-1 RNA inh 2, MEX-5 binding -3 and E coli Lon inh 9.
`O=C(O)c1sccc1Oc1ccc(NS(=O)(=O)c2ccccc2)cc1` gave BCLXL inh 5, GLD-1 RNA inh -3, MEX-5 binding 1 and E coli Lon inh -6.
Screening Cc1nc2ccccn2c(=O)c1NC(=O)c1ccc2c(c1)OCO2 returned E coli Lon inh -12.
Screening Cc1cccc(CC(=O)NCCS(=O)(=O)N2CCN(c3ccccc3)CC2)c1 returned E coli Lon inh -2.
For CCOC(=O)c1c(N)sn(-c2ccccc2)c1=S the results were BCLXL inh 1, GLD-1 RNA inh -2, MEX-5 binding 0, EBV gp42 inh -16 and E coli Lon inh 0.
For Cc1n[nH]c(C)c1CCNC(=O)C1CCC(=O)N(CCc2cccc(F)c2)C1 (stereo unspecified) the results were BCLXL inh -4, GLD-1 RNA inh -6, MEX-5 binding -1 and E coli Lon inh 7.
Screening Cc1cc2cc(CNC(=S)Nc3ccc(OC(F)F)cc3)ccc2n1C returned BCLXL inh 14, GLD-1 RNA inh 10, MEX-5 binding 0, EBV gp42 inh -3, E coli Lon inh 15* and E coli Lon conf 1.
`O=C(NNC(=O)c1ccccc1-n1cccc1)c1cncc(Br)c1` gave GLD-1 RNA inh 7, E coli Lon inh 38* and E coli Lon conf -55.
`Cc1cc(C=O)c(O)cc1O` gave BCLXL inh 2, GLD-1 RNA inh -4, MEX-5 binding -1, E coli Lon inh 37* and E coli Lon conf -5.

Screening data deposited in PubChem by several laboratories.
